Laboratory results published in ChEMBL document CHEMBL4513216, “Probing the Open Global Health Chemical Diversity Library for Multistage-Active Starting Points for Next-Generation Antimalarials” (ACS Infect Dis, 2020).
About 8,600 (12%) of roughly 69,000 compounds showed an effect of 50% or more. Many of the other results were omitted from the sample, so strong results are more common in it than they were.

Tested on: Plasmodium berghei
Experiment: Screen against P. berghei liver stage (PbLuc), transformed with Luciferase, at 10uM
Format: functional, HepG2
Conditions: tested at 10 uM

Compound	INHIBITION
CC(C)COCC1CN(Cc2ccc3c(c2)OCO3)Cc2ncn(C)c21 (centres undefined)	55.1%
CC(C)CCC(=O)NCC(=O)N1CCCCCC1c1ccco1 (centres undefined)	19.3%
N#Cc1ccc(C(=O)O)nc1C=Cc1cccc(F)c1	-23.2%
CC(C)C(Nc1nc(C(F)(F)F)nc2ccccc12)C(=O)O (centres undefined)	22.3%
Cc1cc(C)n(CCCNC(=O)C2CCCO2)n1 (centres undefined)	6.09%
CCC(CN1CCCCC1)NC(=O)C1(c2cccc(F)c2)CC1 (centres undefined)	28.7%
Cn1ccnc1C(NCc1ccc(Br)cc1)c1ccccc1 (centres undefined)	-32.9%
CS(=O)(=O)N1CCC(Cc2cnc(Br)cn2)CC1	33.2%
CNC(=O)c1c[nH]nc1C1CCCN1c1ncccn1 (centres undefined)	23.9%
COc1cc2cc3c(nc2cc1OC)OCCN(Cc1ccco1)C3	16.5%
CCN1CCN(C(=O)NCc2ccccc2Cn2cncn2)CC1	32.7%
CS(=O)(=O)c1cccc(C(N)c2ccc(F)cc2)c1 (centres undefined)	-9.76%
CC(C)N1Cc2c(C(=O)N3CCOCC3)nn(C)c2C1	6.82%
COc1ccc(CN2CC(O)CN(C(=O)OCC(C)C)CC2=O)cc1 (centres undefined)	15.4%
O=C(NCc1cccnc1N1CCCC(O)C1)c1ccsc1 (centres undefined)	74.3%
C=C(C)CSc1nnc(CCNC(=O)OC(C)(C)C)o1	-0.532%
CCCc1nc(N2CCCN3CCC[C@H]3C2)c2cnn(C)c2n1	27.7%
CC(=O)Nc1nc(CN2CCOC(Cn3cncn3)C2)cs1 (centres undefined)	11.6%
CCN(CC)S(=O)(=O)c1ccc(CNC(=O)N2CCC(C#N)CC2)cc1	45.7%
Cc1nn(C)c2c(NCCCn3cccn3)nc(C3CC3)nc12	42.4%
Cn1cc(CCNC(=O)N2CCCC(Cc3nccn3C)C2)cn1 (centres undefined)	33%
CC(C)(CO)CCCNC(=O)NC1(c2ccccc2F)CC1	9.16%
O=C(CCC(=O)Nc1nnc(C(F)(F)F)s1)NCC1CCCO1 (centres undefined)	0.207%
Cc1cc(-c2cnc(NCc3ccncc3)nc2C(C)C)on1	94.1%
CS(=O)(=O)NCC1CCCN(C(=O)Nc2ccccc2N2CCCC2)C1 (centres undefined)	-75.9%
CCC(O)CN1CCN(C(=O)c2cnc3n[nH]c(C)c3c2)CC1 (centres undefined)	12.7%

Compound	INHIBITION
Cc1cc(C)nc(N2CCC(c3ccnc(N(C)C)n3)CC2)n1	75.9%
CN(Cc1cncnc1)Cc1cn2c(n1)CN(C1CCOC1)CC2 (centres undefined)	1.28%
Cc1nc(CNC(=O)NC2CCN(c3cccc(Cl)c3)C2)no1 (centres undefined)	56.3%
CSc1nc2ccsc2c(=O)n1CC(=O)N(C)C1CCCCC1	26.6%
O=C(Cc1cn2ccccc2n1)N1CCCC(n2ccnc2)C1 (centres undefined)	-43.6%
CN(CCO)CC1COCCN1C(=O)C1CCCCC1 (centres undefined)	40.7%
CC(=O)N1CCC(C(=O)NCCc2c[nH]c3cc(C)ccc23)CC1	11.9%
Cn1ccnc1CN1CCCC(CCCc2ccccn2)(C(N)=O)C1 (centres undefined)	10.9%
Cc1nc2ccccc2c(=O)n1CCC(=O)N1CCCC1	17.36%
Cc1cnn(CC(C)NCc2csc(-c3ncccn3)n2)c1 (centres undefined)	-3.2%
CC(C)CC(Cc1cccc(Br)c1)C(=O)O (centres undefined)	65.4%
Cc1cc(N2CCC(CO)(CC3CCCCO3)CC2)c2ccccc2n1 (centres undefined)	47.6%
Cc1noc(C)c1CN1CC[C@H]2[C@@H]1CCC(=O)N2CC1CCOCC1	6.67%
Cc1nc(CN2CCCN(CCOc3ccc(C#N)cc3)CC2)no1	56.6%
Cc1cc(C[C@@H]2CCC[C@H]2NCc2cccc(F)c2F)on1	15.9%
CCc1cc(N2CCC(Nc3ccc(Cl)cn3)CC2)ncn1	84.6%
CCC1(CC)CC(=O)N(CC(O)c2ccc(F)cc2)C1=O (centres undefined)	-15%
CCCC1CN(CC(C)C)C(=O)c2cccnc2O1 (centres undefined)	6.34%
CN1[C@H](CO)C[C@H](CNCc2ccc(Cl)c(F)c2)[C@@H]1c1ccccc1F	53.5%
CC(CO)NS(=O)(=O)c1cccc(C(C)C)c1 (centres undefined)	26.6%
Cn1ccnc1CNCC1CCCN1c1cccnn1 (centres undefined)	-31.5%
CCc1nc(CN(C)C(=O)c2ccc(OCCCOC)nc2)cs1	82.5%
CC(=O)Nc1nc(-c2ccccc2)c[nH]1	58.1%
O=C(NCC1Cn2nnc(-c3ccsc3)c2CO1)N1CCCC1 (centres undefined)	2.26%
COc1cc(N2CC[C@@H](O)[C@@H]2Cc2cccnc2)ncn1	85.8%
CCN(C)C1COC2(CCN(C(=O)c3ccc4[nH]ccc4c3)CC2)C1 (centres undefined)	-12.2%

Compound	INHIBITION
Cc1ccc(CN2CCC3(CC2)CC(CC(=O)NC(C)C)CO3)s1 (centres undefined)	-62.7%
Cc1cnc(N2CC[C@@H]3OC(COCC(=O)N(C)C)CC[C@@H]32)nc1 (some centres undefined)	14.1%
Cc1nc2c(c(NC(C)c3nnn[nH]3)n1)Cc1ccccc1OC2 (centres undefined)	-45.5%
CN(C)c1cc(CNC(=O)Nc2nccs2)ccn1	-0.219%
Cn1nccc1-c1ncc2c(c1C(=O)O)CCN(Cc1ccncc1)C2	20.1%
CSCCC(NC(=O)C1CC1)C(=O)N(C)Cc1ccsc1 (centres undefined)	42.6%
COCCC(=O)N1CCC2(CC1)CN(C(C)=O)Cc1ccccc1O2	14.805%
CCn1nc(CC(C)C)cc1C(=O)NCCS(=O)(=O)N(C)C	7.25%
CN(Cc1ccc(F)cc1F)Cc1cc2c(cc1Br)OCCO2	52.6%
N#Cc1cc(F)ccc1NCC1CCN(S(=O)(=O)C(F)F)CC1	65.3%
O=c1[nH]nc2c(N3CCC(NC4CCOCC4)CC3)nccn12	33.3%
Cn1nc(Cn2cccn2)c2c1CN(C1CCOC1)C2 (centres undefined)	-4.02%
Cc1ccc2c(c1)OC1(NC2=O)C(=O)N(C)c2ccccc21 (centres undefined)	31.6%
COCCNC(=O)c1cc(COc2cncc(Cl)c2)on1	25.8%
CC(C)CC(=O)N1CCCC2(CC(C(=O)Nc3ccccc3)=NO2)C1 (centres undefined)	3.58%
CCOCC1CCN(C(=O)C(c2ccc(F)cc2)N(C)C)CC1 (centres undefined)	17.5%
Cc1c(Br)cc2c(c1C)OCC(N(C)C)C2=O (centres undefined)	24.8%
Cc1nn(C)c(C)c1CC(=O)N1CCc2nnc(N(C)C)cc2C1	42.65%
CCc1nc(C2CCCN(C(=O)c3ccncc3)C2)no1 (centres undefined)	-61.4%
CC(=O)Nc1nc(C2CCN(C(=O)Cc3ccccc3)CC2)cs1	0.301%
CC(NC(=O)c1ccc(CS(C)(=O)=O)o1)c1ccc(F)c(F)c1 (centres undefined)	12.3%
CCc1nnc2n1CCN(C(=O)C(C)Oc1cccc(C#N)c1)C2 (centres undefined)	-15%
CN1CCOC(C(=O)Nc2nnc(Cc3ccc(F)cc3)[nH]2)C1 (centres undefined)	-2.71%
COc1cc(OC)cc(N2CCC(NC(=O)c3cccn3C)CC2)c1	62.5%
O=C1CSC(c2ccc3c(c2)OCO3)c2cnn(C3CCCCC3)c2N1 (centres undefined)	38.9%
N#Cc1cccc(NC(=O)N[C@H](CO)Cc2ccc(O)cc2)c1	60.9%

Compound	INHIBITION
COCC(=O)N1C[C@@H](c2cc(O)nc(C)n2)[C@H](c2ccccc2F)C1	24.49%
Cc1oncc1C(=O)N[C@@H]1CN(Cc2ccco2)C[C@@H]2CCCO[C@@H]21	0.453%
CN(Cc1cn2c(n1)CN(Cc1nccs1)CC2)Cc1ccco1	43.9%
Cc1ccc(-c2nc(CN(C)C3CCS(=O)(=O)C3)cs2)o1 (centres undefined)	57.7%
CN(C)C(CNC(=O)NCCOc1ccccc1)c1ccco1 (centres undefined)	-90.7%
NCCC(=O)N1CCC2(CC1)CN(C(=O)c1ccc(Cl)cc1)CCO2	16.8%
Cn1c(C(=O)Nc2nc[nH]n2)cc2ccccc21	41.9%
Cc1cnn(CCNCc2cc(C)no2)c1	38.8%
Cc1cc(C(=O)Nc2ccc3c(ccn3CCN3CCOCC3)c2)on1	12.8%
CCN(CCOC)C(=O)c1cc(COc2ccc3c(c2)CCCC3)on1	25.1%
O=C(NCC(F)F)c1ccc(S(=O)(=O)NCCc2cn[nH]c2)cc1	35.8%
N#Cc1cccc(CN(CCO)Cc2ccsc2)c1	33.4%
COc1cccc2c(C)c(C(=O)N3CCNCC3C(N)=O)[nH]c12 (centres undefined)	24.35%
c1csc(C(CNCc2cccc3c2OCO3)N2CCOCC2)c1 (centres undefined)	61.9%
CCC(CC)c1nnc(NC(=O)N2CCCC(NC(C)=O)C2)s1 (centres undefined)	52%
Cc1ccc(CN2CC(O)CN(C(=O)OCC(C)C)CC2=O)cc1 (centres undefined)	18.4%
O=C1[C@@H]2CC[C@@H](CN(c3ncnc4ccsc34)C2)N1CC1CC1	78.9%
CSc1ccc(C(O)CNS(=O)(=O)C2CC2)cc1 (centres undefined)	44.9%
Cc1nc(COCc2cnc3n2CCN(C)C3C)cs1 (centres undefined)	52.3%
O=C(NCc1ccccc1)N1CCC(Oc2ncccc2Cl)CC1	22.2%
Cc1cc(NC(=O)CNC2CCc3ncnn3C2)on1 (centres undefined)	6.67%
Cc1cc(C(=O)N(CC(F)(F)F)C2CCOCC2)c(C)o1	15%
O=c1[nH]c2ccccc2cc1CNCCCN1CCOCC1	36.4%
Cc1cccc(Cn2cc(C)c(N)n2)c1	2.6%
O=C(c1ccsc1)N1CC[C@H]2C[C@@H](c3nnc(C4CC4)o3)O[C@@H]2C1	-1.64%
CCc1noc(C(C)N2CCN(Cc3noc(C4CC4)n3)CC2)n1 (centres undefined)	65.7%
